{
  "source": "PubChem BioAssay (EPA / NIEHS)",
  "note": "Where “and” joins values, the source holds several entries; their conditions need not be identical. Identical values can stand only once. The source holds several records for some structures; these can differ, active in one and inactive in another. Calls of active or inactive are those of the source. Rule for the calls: active = hit-call score of the fitted dose curve at least 0.9, where 1 is the maximum; inactive = score below 0.9.",
  "data": [
    {"read-out": "Alpha-fetoprotein (AFP) gene, AFP (gene 174)", "assay": "LTEA_HepaRG_AFP: Life Technologies and Expression Analysis (LTEA) Assay for Alpha-fetoprotein (AFP) gene using HepaRG (AID 2283472);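 for AC50: AFP transcript by TaqMan qRT-PCR normalized to ACTB GAPDH and POLR2A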", "details": "mRNA level, 48 h; actives raise or lower the signal", "procedure,_shortened": "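HepaRG, single lot; 48 h post-plating -> serum-free induction medium; cpd 8-pt, 100 uM top, half-log, 0.5% DMSO, duplicate, 48 h. RNA -> qRT-PCR AFP, norm ACTB/GAPDH/POLR2A. Bidirectional fit vs DMSO.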", "values": [
      {"smiles": "CSC(=O)c1cccc2nnsc12", "outcome": "inactive"},
      {"smiles": "COCCO", "outcome": "inactive"},
      {"smiles": "CCCCCOC(=O)COc1cc(N2C(=O)C3=C(CCCC3)C2=O)c(F)cc1Cl", "outcome": "inactive"},
      {"smiles": "CCCCC(CC)CN1C(=O)C2C3C=CC(C3)C2C1=O", "note": "(stereo not given)", "AC50": "50 µM (active)"},
      {"smiles": "CCN(CC)C(=O)c1cccc(C)c1", "outcome": "inactive"},
      {"smiles": "c1ccc(Nc2ccccc2)cc1", "outcome": "inactive"},
      {"smiles": "CC1(C)C(C=C(Cl)Cl)C1C(=O)OCc1cccc(Oc2ccccc2)c1", "note": "(stereo not given)", "outcome": "inactive"}
    ]},
    {"read-out": "BCL2L11 (gene 10018)", "assay": "LTEA_HepaRG_BCL2L11: Life Technologies and Expression Analysis (LTEA) Assay for Bcl-2 (BCL2L11) gene using HepaRG (AID 2283473)", "details": "mRNA level, 48 h; actives raise or lower the signal", "procedure,_shortened": "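Human hepatic HepaRG cultures are treated 48 h with test chemicals (maximum 100 uM, 0.5% DMSO vehicle). Expression of BCL2L11 is measured by qRT-PCR against ACTB, GAPDH and POLR2A, with activity in either direction scored relative to vehicle.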", "values": [
      {"smiles": "CCNc1nc(N)nc(Cl)n1", "outcome": "inactive"},
      {"smiles": "CC(C)(C)[C@@H](O)[C@@H](Cc1ccc(Cl)cc1)n1cncn1", "outcome": "inactive"},
      {"smiles": "C=CCOC(Cn1ccnc1)c1ccc(Cl)cc1Cl", "note": "(stereo not given)", "AC50": "88.6 µM (active)"},
      {"smiles": "N[C@@H](Cc1cc(I)c(Oc2ccc(O)c(I)c2)c(I)c1)C(=O)O", "outcome": "inactive"},
      {"smiles": "CCOC(=O)NCCOc1ccc(Oc2ccccc2)cc1", "outcome": "inactive"},
      {"smiles": "COC(=O)c1ccccc1C(=O)O", "outcome": "inactive"},
      {"smiles": "O=C(c1ccccc1)C1CCCCC1", "outcome": "inactive"},
      {"smiles": "CCCCCCC(C)OC(=O)COc1nc(F)c(Cl)c(N)c1Cl", "note": "(stereo not given)", "outcome": "inactive"},
      {"smiles": "CCOC(=O)C(C)Oc1ccc(Oc2nc3ccc(Cl)cc3o2)cc1", "note": "(stereo not given)", "outcome": "inactive"},
      {"smiles": "O=C(O)C1(C(=O)Nc2ccc(Cl)cc2Cl)CC1", "outcome": "inactive"},
      {"smiles": "CC(C)(c1ccc(O)cc1)c1ccc(O)cc1", "outcome": "inactive"},
      {"smiles": "CC(=O)S[C@@H]1CC2=CC(=O)CC[C@]2(C)[C@H]2CC[C@@]3(C)[C@@H](CC[C@@]34CCC(=O)O4)[C@H]12", "outcome": "inactive"},
      {"smiles": "OB(O)O", "outcome": "inactive"},
      {"smiles": "S=C(S)NCCNC(=S)S.[Mn+2].[S-]C([S-])=NCCN=C([S-])[S-].[Zn+2]", "AC50": "3.84 µM (active)", "outcome": "inactive"},
      {"smiles": "Cc1nn(C)c(Oc2ccccc2)c1C=NOCc1ccc(C(=O)OC(C)(C)C)cc1", "AC50": "2.53 µM (active)"},
      {"smiles": "Oc1ccc(C(c2ccc(O)cc2)C(Cl)(Cl)Cl)cc1", "outcome": "inactive"},
      {"smiles": "O=C(O)c1ccccc1", "outcome": "inactive"},
      {"smiles": "COC(=O)c1ccc(I)cc1S(=O)(=O)NC(=O)Nc1nc(C)nc(OC)n1", "outcome": "inactive"},
      {"smiles": "CCCOC(=O)c1ccc(C(=O)OCCC)nc1", "outcome": "inactive"},
      {"smiles": "CSC(=O)c1cccc2nnsc12", "outcome": "inactive"},
      {"smiles": "COCCO", "outcome": "inactive"},
      {"smiles": "CCCCCOC(=O)COc1cc(N2C(=O)C3=C(CCCC3)C2=O)c(F)cc1Cl", "outcome": "inactive"},
      {"smiles": "CCCCC(CC)CN1C(=O)C2C3C=CC(C3)C2C1=O", "note": "(stereo not given)", "outcome": "inactive"},
      {"smiles": "CCN(CC)C(=O)c1cccc(C)c1", "outcome": "inactive"},
      {"smiles": "c1ccc(Nc2ccccc2)cc1", "outcome": "inactive"},
      {"smiles": "CC1(C)C(C=C(Cl)Cl)C1C(=O)OCc1cccc(Oc2ccccc2)c1", "note": "(stereo not given)", "outcome": "inactive"}
    ]},
    {"read-out": "Apolipoprotein A-V (APOA5) gene, APOA5 (gene 116519)", "assay": "LTEA_HepaRG_APOA5: Life Technologies and Expression Analysis (LTEA) Assay for Apolipoprotein A-V (APOA5) gene using HepaRG (AID 2283474)", "details": "mRNA level, 48 h; actives raise or lower the signal", "procedure,_shortened": "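Concentration-response of APOA5 expression in HepaRG: eight half-log doses to 100 uM, 48 h, qRT-PCR normalized to ACTB/GAPDH/POLR2A, bidirectional fitting with 0.5% DMSO as baseline.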", "values": [
      {"smiles": "CCNc1nc(N)nc(Cl)n1", "outcome": "inactive"},
      {"smiles": "CC(C)(C)[C@@H](O)[C@@H](Cc1ccc(Cl)cc1)n1cncn1", "outcome": "inactive"},
      {"smiles": "N[C@@H](Cc1cc(I)c(Oc2ccc(O)c(I)c2)c(I)c1)C(=O)O", "AC50": "69.9 µM (active)"},
      {"smiles": "CCOC(=O)NCCOc1ccc(Oc2ccccc2)cc1", "AC50": "85.8 µM (active)"},
      {"smiles": "COC(=O)c1ccccc1C(=O)O", "outcome": "inactive"},
      {"smiles": "O=C(c1ccccc1)C1CCCCC1", "outcome": "inactive"},
      {"smiles": "CCCCCCC(C)OC(=O)COc1nc(F)c(Cl)c(N)c1Cl", "note": "(stereo not given)", "outcome": "inactive"},
      {"smiles": "CCOC(=O)C(C)Oc1ccc(Oc2nc3ccc(Cl)cc3o2)cc1", "note": "(stereo not given)", "AC50": "11.5 µM (active)"},
      {"smiles": "O=C(O)C1(C(=O)Nc2ccc(Cl)cc2Cl)CC1", "AC50": "74.9 µM (active)"},
      {"smiles": "CC(C)(c1ccc(O)cc1)c1ccc(O)cc1", "outcome": "inactive"},
      {"smiles": "CC(=O)S[C@@H]1CC2=CC(=O)CC[C@]2(C)[C@H]2CC[C@@]3(C)[C@@H](CC[C@@]34CCC(=O)O4)[C@H]12", "AC50": "61.8 µM (active)"},
      {"smiles": "OB(O)O", "outcome": "inactive"},
      {"smiles": "S=C(S)NCCNC(=S)S.[Mn+2].[S-]C([S-])=NCCN=C([S-])[S-].[Zn+2]", "AC50": "1.22 µM (active) and 1.49 µM (active) and 1.99 µM (active)"},
      {"smiles": "Cc1nn(C)c(Oc2ccccc2)c1C=NOCc1ccc(C(=O)OC(C)(C)C)cc1", "AC50": "29.9 µM (active)"},
      {"smiles": "Oc1ccc(C(c2ccc(O)cc2)C(Cl)(Cl)Cl)cc1", "AC50": "79.7 µM (active)"},
      {"smiles": "O=C(O)c1ccccc1", "outcome": "inactive"},
      {"smiles": "COC(=O)c1ccc(I)cc1S(=O)(=O)NC(=O)Nc1nc(C)nc(OC)n1", "outcome": "inactive"},
      {"smiles": "CCCOC(=O)c1ccc(C(=O)OCCC)nc1", "outcome": "inactive"},
      {"smiles": "CSC(=O)c1cccc2nnsc12", "outcome": "inactive"},
      {"smiles": "COCCO", "outcome": "inactive"},
      {"smiles": "CCCCCOC(=O)COc1cc(N2C(=O)C3=C(CCCC3)C2=O)c(F)cc1Cl", "outcome": "inactive"},
      {"smiles": "CCCCC(CC)CN1C(=O)C2C3C=CC(C3)C2C1=O", "note": "(stereo not given)", "AC50": "79.3 µM (active)"},
      {"smiles": "CCN(CC)C(=O)c1cccc(C)c1", "outcome": "inactive"},
      {"smiles": "c1ccc(Nc2ccccc2)cc1", "outcome": "inactive"},
      {"smiles": "CC1(C)C(C=C(Cl)Cl)C1C(=O)OCc1cccc(Oc2ccccc2)c1", "note": "(stereo not given)", "outcome": "inactive"}
    ]},
    {"read-out": "Apoptosis regulator Bcl-2 (Homo sapiens) (UniProt P10415)", "assay": "LTEA_HepaRG_BCL2: Life Technologies and Expression Analysis (LTEA) Assay for Bcl-2 gene using HepaRG (AID 2283475)", "details": "mRNA level, 48 h; actives raise or lower the signal", "procedure,_shortened": "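HepaRG, plated 48 h then switched to serum-free induction medium; dosed 48 h, 8 conc. (max 100 uM, half-log steps), duplicate, 0.5% DMSO. Lysis in RLT, RNA isolated, TaqMan qRT-PCR for BCL2; ACTB/GAPDH/POLR2A normalisation; bidirectional fit vs DMSO.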", "values": [
      {"smiles": "CCNc1nc(N)nc(Cl)n1", "outcome": "inactive"},
      {"smiles": "CC(C)(C)[C@@H](O)[C@@H](Cc1ccc(Cl)cc1)n1cncn1", "outcome": "inactive"},
      {"smiles": "C=CCOC(Cn1ccnc1)c1ccc(Cl)cc1Cl", "note": "(stereo not given)", "AC50": "13.7 µM (active)"},
      {"smiles": "N[C@@H](Cc1cc(I)c(Oc2ccc(O)c(I)c2)c(I)c1)C(=O)O", "outcome": "inactive"},
      {"smiles": "CCOC(=O)NCCOc1ccc(Oc2ccccc2)cc1", "AC50": "82.1 µM (active)"},
      {"smiles": "COC(=O)c1ccccc1C(=O)O", "outcome": "inactive"},
      {"smiles": "O=C(c1ccccc1)C1CCCCC1", "outcome": "inactive"},
      {"smiles": "CCCCCCC(C)OC(=O)COc1nc(F)c(Cl)c(N)c1Cl", "note": "(stereo not given)", "outcome": "inactive"},
      {"smiles": "CCOC(=O)C(C)Oc1ccc(Oc2nc3ccc(Cl)cc3o2)cc1", "note": "(stereo not given)", "outcome": "inactive"},
      {"smiles": "O=C(O)C1(C(=O)Nc2ccc(Cl)cc2Cl)CC1", "outcome": "inactive"},
      {"smiles": "CC(C)(c1ccc(O)cc1)c1ccc(O)cc1", "outcome": "inactive"},
      {"smiles": "CC(=O)S[C@@H]1CC2=CC(=O)CC[C@]2(C)[C@H]2CC[C@@]3(C)[C@@H](CC[C@@]34CCC(=O)O4)[C@H]12", "outcome": "inactive"},
      {"smiles": "OB(O)O", "outcome": "inactive"},
      {"smiles": "S=C(S)NCCNC(=S)S.[Mn+2].[S-]C([S-])=NCCN=C([S-])[S-].[Zn+2]", "AC50": "163 nM (active) and 351 nM (active) and 509 nM (active)"},
      {"smiles": "Cc1nn(C)c(Oc2ccccc2)c1C=NOCc1ccc(C(=O)OC(C)(C)C)cc1", "AC50": "7.02 µM (active)"},
      {"smiles": "Oc1ccc(C(c2ccc(O)cc2)C(Cl)(Cl)Cl)cc1", "outcome": "inactive"},
      {"smiles": "O=C(O)c1ccccc1", "outcome": "inactive"},
      {"smiles": "COC(=O)c1ccc(I)cc1S(=O)(=O)NC(=O)Nc1nc(C)nc(OC)n1", "outcome": "inactive"},
      {"smiles": "CCCOC(=O)c1ccc(C(=O)OCCC)nc1", "outcome": "inactive"},
      {"smiles": "CSC(=O)c1cccc2nnsc12", "outcome": "inactive"},
      {"smiles": "COCCO", "outcome": "inactive"},
      {"smiles": "CCCCCOC(=O)COc1cc(N2C(=O)C3=C(CCCC3)C2=O)c(F)cc1Cl", "outcome": "inactive"},
      {"smiles": "CCCCC(CC)CN1C(=O)C2C3C=CC(C3)C2C1=O", "note": "(stereo not given)", "outcome": "inactive"},
      {"smiles": "CCN(CC)C(=O)c1cccc(C)c1", "outcome": "inactive"},
      {"smiles": "c1ccc(Nc2ccccc2)cc1", "outcome": "inactive"},
      {"smiles": "CC1(C)C(C=C(Cl)Cl)C1C(=O)OCc1cccc(Oc2ccccc2)c1", "note": "(stereo not given)", "outcome": "inactive"}
    ]}
  ]
}
